Test results: PubChem BioAssay AID750 (Sanford-Burnham Center for Chemical Genomics, 2007)
In all, about 86,000 compounds went through this assay and about 140 (0.16%) were called active. The sample holds actives, similar compounds and a random draw of the others, so the mix is not that of the screen. Unmarked numbers belong to inactive results.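 How the source made its calls: active means activation factor of at least 2 for MT1-MMP transcription at 10 µM; inactive means the rest.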

Assay: MT1-MMP promoter reporter activation – cell-based, luciferase luminescence, primary screen (AID 750)
Settings: HT1080 MT1-MMP promoter luciferase reporter, overnight, at 10 µM, stronger effect = higher value

| Structure (SMILES) | activation factor |
| --- | --- |
| CN(C)c1ccnc2sc3c(=O)n(-c4ccc(Cl)cc4)cnc3c12 | 1.5 |
| CCOc1cc(NC(=O)c2cnccn2)c(OCC)cc1NC(=O)c1ccc(C)cc1 | 1.3 |
| COc1ccc(C(=O)Nc2ccc(S(=O)(=O)NC(C)C)cc2)cc1 | 1.1 |
| COc1ccc(C2=NOC3(CC(=O)N(c4ccc(Cl)cc4)C3=O)C2)c(OC)c1 (stereo not given) | 1 |
| CCOC(=O)c1ccccc1NS(=O)(=O)c1ccc(OC)cc1 | 1 |
| Cc1ccc(OCCCC(=O)Nc2ccc(N3CCOCC3)cc2)cc1 | 1.1 |
| O=P(O)(CP(=O)(c1ccccc1)c1ccccc1)c1ccccc1O | 1.2 |
| CS(=O)(=O)N(CC(=O)N1CCN(Cc2ccccc2)CC1)c1ccc2c(c1)OCCO2 | 0.9 |
| CCCCCCSc1nsc(N)n1 | 1.4 |
| COC(=O)CSc1nc2c(c(C3CC=CCC3)c1C#N)CCC2 (stereo not given) | 1 |
| Cc1ccc(/C=N/NC(=O)C2=NNC(c3ccccc3)(c3ccccc3)C2)c(O)c1 | 1.1 |
| O=C(NCCCN1CCCCC1)c1ccc2c(c1)NC(=O)C(N1CCOCC1)S2 (stereo not given) | 1.1 |
| Cc1ccc(S(=O)(=O)NCC(=O)N(CC(=O)NC(C)(C)C)Cc2cccs2)cc1 | 1.1 |
| Cc1cc(N/C=C\C(=O)c2ccc(Cl)c(Cl)c2)no1 | 2.1 (active) |
| COc1ccccc1CCNC(=O)c1cnccn1 | 1.2 |
| CC(C)C(NC(=O)c1ccc(Cl)cc1)C(=O)O (stereo not given) | 1.1 |
| CC/S(CC1CC1(Cl)Cl)=N\S(=O)(=O)c1ccc(C)cc1 (stereo not given) | 1 |
| CC1CC(C)CN(CC(=O)N2c3ccccc3CCc3ccccc32)C1 (stereo not given) | 1.1 |
| COc1ccc(C2C(C(C)=O)=C(O)C(=O)N2c2nccs2)cc1 (stereo not given) | 1 |
| O=C(O)c1cc2ccccc2c(=O)s1 | 1.1 |

| Structure (SMILES) | activation factor |
| --- | --- |
| CCOCN(C(=O)Cn1c(C(C)O)nc2ccccc21)c1c(C)cccc1CC (stereo not given) | 1.2 |
| Cc1noc(NS(=O)(=O)c2ccc(N/C=C/C(=O)c3ccccc3)cc2)c1C | 1.3 |
| COC(=O)[C@H](Cc1ccccc1)NC(=O)[C@@H]1C[C@H]1[C@@H](NC(=O)OCc1ccccc1)c1ccccc1 | 1.1 |
| CCN1CCN(C(=O)c2cc3cc4ccc(OC)cc4nc3s2)CC1 | 1.3 |
| Cc1ccc(C(CC(=O)O)Nc2nc(N3CCCCC3)nc(N3CCCCC3)n2)cc1 (stereo not given) | 2 (active) |
| CCCc1nnc(NC(=O)c2cccs2)s1 | 1.4 |
| S=C1NC(c2ccccc2)=NCN1c1ccc(Br)cc1 | 1.2 |
| O=C(NCCSCc1ccccc1)c1ccc(Cl)c(S(=O)(=O)N2CCOCC2)c1 | 1.1 |
| O=C1/C(=C/c2cccs2)CCc2ccccc21 | 1.8 |
| Cc1cccc(-n2ncc3c(N4CCc5ccccc54)ncnc32)c1 | 1.5 |
| O=C(OC1CCCCC1=O)c1cccc(S(=O)(=O)NCc2ccccc2)c1 (stereo not given) | 1.2 |
| Cc1cc(-c2ccccc2)nc(N2CCC(C(=O)NC34CC5CC(CC(C5)C3)C4)CC2)n1 | 1.3 |
| COc1cccc(NC(=O)CN2CCN(c3nc(-c4cccc(OC)c4)cs3)CC2)c1 | 1.2 |
| Cc1ccc(N(Cc2ccc(C(=O)Nc3ccccc3C(=O)NCc3ccco3)cc2)S(C)(=O)=O)cc1C | 1.1 |
| CCOc1ccccc1NC(=O)c1cccnc1 | 1.3 |
| COc1ccc(S(=O)(=O)Nc2ccc3oc(C)c(C(C)=O)c3c2)cc1 | 1.1 |
| O=C(NC(=O)c1ccccc1)NC(=O)c1ccccc1 | 1 |
| Cc1ccc(-c2csc(NC(=O)Cc3cccs3)n2)cc1C | 1.3 |
| Cc1[nH]n(-c2ccc(Cl)cc2)c(=O)c1/C=N/n1c(C)nc2ccccc2c1=O | 1 |
| CC1CCN(C(=O)CN(c2ccc(Oc3ccccc3)cc2)S(C)(=O)=O)CC1 | 1 |
